Reference: PubChem BioAssay (NCATS)
A number with no mark means an inactive call. Records with an inconclusive call do not appear. A call without a number means that no potency is given here. Calls of active or inactive are those of the source. Unless noted, the call rests on the fitted dose curve; in most records, active means well fitted curve in the direction sought with a large enough effect; inconclusive means small, poorly fitted or top-dose-only effect, or another doubt; inactive means no such curve, though single readings can be large; an effect the other way counts as inactive or inconclusive.

Columns and labels:
[1] = qHTS for differential inhibitors of proliferation of Plasmodium falciparum line GB4 (AID 1816); settings: Potency: Plasmodium falciparum GB4 proliferation inhibition;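 further: potency means the concentration at half of the fitted maximal effect; parasite growth measured after 72 h incubation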
[2] = qHTS for differential inhibitors of proliferation of Plasmodium falciparum line 3D7 (AID 1876); further: potency means the concentration at half of the fitted maximal effect
[3] = qHTS for differential inhibitors of proliferation of Plasmodium falciparum line D10 (AID 1877);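 further: potency means the concentration at half of the fitted maximal effect; parasites grown with compound for 72 h before DNA staining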
[4] = qHTS for differential inhibitors of proliferation of Plasmodium falciparum line Dd2 (AID 1882); settings: Potency: Plasmodium falciparum Dd2 proliferation inhibition; further: potency means the concentration at half of the fitted maximal effect; nearly all actives have a fitted effect of over 65% in size
Summary of the method: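 Dd2-infected erythrocytes (0.3% parasitemia, 2.5% hematocrit final) incubated with compound 72 h at 37 C, 5% CO2; lysed with saponin/Triton buffer containing SYBR Green I, incubated overnight in the dark, then read by fluorescence (485/535 nm). Normalized to 0.29 uM artemisinin and DMSO.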

[5] = qHTS for differential inhibitors of proliferation of Plasmodium falciparum line W2 (AID 1883); settings: Potency: Plasmodium falciparum W2 proliferation inhibition;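 further: potency means the concentration at half of the fitted maximal effect; parasites grown with compound for 72 h before lysis and staining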
[6] = qHTS for differential inhibitors of proliferation of Plasmodium falciparum line HB3 (AID 1886); settings: Potency: Plasmodium falciparum HB3 proliferation inhibition;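 further: potency means the concentration at half of the fitted maximal effect; parasites grown with compound for 72 h before SYBR Green readout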
[7] = Validation screen for inhibitors of Lassa infection (AID 463096; calls by dose curve)
[8] = HepG2 viability counterscreen (readout 2: ATP content) against the NCATS DSHEA and TCM libraries (AID 1794840);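 further: HepG2 cells exposed to substances for about 24 h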
Summary of the method: (§1)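 After HepG2 cells attach for ~4 h, substances are added and incubated ~24 h at 37C, 5% CO2. GF-AFC fluorescence then CellTiter-Glo luminescence give protease and ATP readouts.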

[9] = HepG2 viability counterscreen (readout 1: protease activity) against the NCATS DSHEA and TCM libraries (AID 1794841);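 further: cells exposed to compounds for about 24 h before the protease read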
Summary of the method: as §1

[10] = target: Cytochrome P450 3A4 (Homo sapiens) (UniProt P08684); assay: qHTS for inhibitors of CYP3A4 against the NCATS DSHEA and TCM libraries (AID 1919971); further: potency means the concentration at half of the fitted maximal effect
Summary of the method: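 Luminescent P450-Glo format: compounds preincubated 15 min with enzyme and luciferin substrate, reaction run 30-45 min after NADPH regeneration solution. Intraplate controls: ketoconazole for CYP3A4 and CYP2C19, sulfaphenazole for CYP2C9.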

[11] = KB-3-1 P-gp reporter qHTS against the NCATS DSHEA and TCM libraries (AID 1919975)
Summary of the method: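 Cell viability qHTS: 500 KB-3-1 cells/well, substances in titration, ~72 h, 37C; luminescent CellTiter-Glo read.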

[12] = qHTS Counterscreen for compound interference against the NCATS DSHEA and TCM libraries (AID 1919978); settings: firefly luciferase detection reagent interference, luminescence;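 further: compounds preincubated with 1 µM D-luciferin or buffer before detection reagent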
Summary of the method: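 Interference check: test samples were incubated with D-luciferin (final 1 uM) or buffer only for 15 min, room temperature, in a qHTS titration up to 39.8 uM, then developed with detection reagent and read by luminescence.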

[13] = Dual reporter qHTS for agonist of Pregnane X Receptor (hPXR) against the NCATS DSHEA and TCM libraries: Fluorescence readout (AID 1920058)
Summary of the method: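 hPXR-Luc HepG2 cells, 2000/well in charcoal-stripped serum, attached 5 h, dosed for ~24 h at 37 °C. Fluorescence read is CellTiter-Fluor viability (Ex/Em 405/540 nm); rifampicin positive, tetraoctyl ammonium bromide (92 µM) cytotoxicity controls.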

[14] = target: Nuclear receptor subfamily 1 group I member 2 (Homo sapiens) (UniProt O75469); assay: Dual reporter qHTS for agonist of Pregnane X Receptor (hPXR) against the NCATS DSHEA and TCM libraries: Luminescence readout (AID 1920059)
Summary of the method: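 hPXR-Luc HepG2 cells, 2000/well in 5% charcoal-stripped FBS medium, attached 5 h, then exposed 24 h at 37C to compounds. Viability by CellTiter-Fluor, then luciferase luminescence with ONE-Glo.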

[15] = target: Nuclear receptor subfamily 1 group I member 2 (Homo sapiens) (UniProt O75469); assay: Dual reporter qHTS for antagonist of Pregnane X Receptor (hPXR) against the NCATS DSHEA and TCM libraries: Luminescence Readout (AID 1920060)
Summary of the method: (§2)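 Rifampicin-stimulated (2 uM final) hPXR-luciferase HepG2 cells were treated for 24 h with DSNP/TCM substances. Viability came from CellTiter-Fluor fluorescence, reporter activity from ONE-Glo luminescence.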

[16] = Dual reporter qHTS for antagonist of Pregnane X Receptor (hPXR) against the NCATS DSHEA and TCM libraries: Fluorescence Readout (AID 1920061)
Summary of the method: as §2

[17] = tested on: 7G8; assay: qHTS profiling for inhibitors of Plasmodium falciparum proliferation (AID 504749); further: nearly all actives have a fitted effect of over 60% in size; settings: P. falciparum in erythrocytes, SYBR Green DNA, 72 h; series mostly up to 12.8 µM
Summary of the method: (§3)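 P. falciparum-infected erythrocytes (0.3% parasitemia, 2.5% hematocrit) incubated with compound 72 h at 37 C, 5% CO2. Parasite DNA detected by SYBR Green after lysis, overnight at room temperature; normalised to 0.29 uM artemisinin and DMSO.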

[18] = tested on: CP260; assay: as above; settings: P. falciparum in erythrocytes, SYBR Green DNA, 72 h; series mostly up to 28.7 µM
Summary of the method: as §3

[19] = tested on: CP335; assay: as above; settings: P. falciparum in erythrocytes, SYBR Green DNA, 72 h; series mostly up to 12.8 µM
Summary of the method: as §3

[20] = target: Cytochrome P450 2C19 (Homo sapiens) (UniProt P33261); assay: qHTS Assay for Inhibitors and Substrates of Cytochrome P450 2C19 (AID 899); further: nearly all actives have a fitted effect of over 60% in size
Summary of the method: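 5 nM human CYP2C19 with 10uM Luciferin-H EGE (at KM) in 50mM KPO4, compound preincubated 10 min at 37C, then NADPH regeneration for 60 min at 37C. Luciferin read by luminescence after detection reagent; normalized to 57uM ketoconazole as full inhibition.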

Nuclear receptor subfamily 1 group I member 2 (Homo sapiens), sequence (O75469 whole entry, looked up): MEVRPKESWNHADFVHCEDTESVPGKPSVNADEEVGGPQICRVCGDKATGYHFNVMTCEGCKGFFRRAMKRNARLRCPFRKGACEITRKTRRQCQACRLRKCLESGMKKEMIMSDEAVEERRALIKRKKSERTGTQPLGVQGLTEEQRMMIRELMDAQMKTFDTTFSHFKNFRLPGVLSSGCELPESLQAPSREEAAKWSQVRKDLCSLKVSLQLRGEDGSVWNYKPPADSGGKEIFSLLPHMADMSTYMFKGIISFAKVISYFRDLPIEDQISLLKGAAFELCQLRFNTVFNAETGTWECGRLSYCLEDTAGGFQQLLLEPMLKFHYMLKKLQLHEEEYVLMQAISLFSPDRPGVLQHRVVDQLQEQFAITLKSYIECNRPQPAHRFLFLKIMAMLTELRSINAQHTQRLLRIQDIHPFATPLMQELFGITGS
Cytochrome P450 2C19 (Homo sapiens), sequence (P33261 whole entry, looked up): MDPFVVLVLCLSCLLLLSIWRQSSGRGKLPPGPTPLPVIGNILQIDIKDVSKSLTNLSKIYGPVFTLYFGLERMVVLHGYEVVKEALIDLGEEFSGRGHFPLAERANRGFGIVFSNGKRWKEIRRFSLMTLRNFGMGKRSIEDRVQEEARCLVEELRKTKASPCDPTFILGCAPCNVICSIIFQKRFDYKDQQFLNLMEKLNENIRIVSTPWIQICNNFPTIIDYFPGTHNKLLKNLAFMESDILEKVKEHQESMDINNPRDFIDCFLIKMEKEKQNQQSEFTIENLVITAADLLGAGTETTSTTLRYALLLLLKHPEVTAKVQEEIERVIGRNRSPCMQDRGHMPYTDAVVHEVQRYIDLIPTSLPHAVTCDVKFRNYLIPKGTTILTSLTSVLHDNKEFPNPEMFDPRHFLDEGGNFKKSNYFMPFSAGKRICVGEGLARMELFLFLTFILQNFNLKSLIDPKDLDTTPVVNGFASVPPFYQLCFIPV
Cytochrome P450 3A4 (Homo sapiens), sequence (P08684 whole entry, looked up): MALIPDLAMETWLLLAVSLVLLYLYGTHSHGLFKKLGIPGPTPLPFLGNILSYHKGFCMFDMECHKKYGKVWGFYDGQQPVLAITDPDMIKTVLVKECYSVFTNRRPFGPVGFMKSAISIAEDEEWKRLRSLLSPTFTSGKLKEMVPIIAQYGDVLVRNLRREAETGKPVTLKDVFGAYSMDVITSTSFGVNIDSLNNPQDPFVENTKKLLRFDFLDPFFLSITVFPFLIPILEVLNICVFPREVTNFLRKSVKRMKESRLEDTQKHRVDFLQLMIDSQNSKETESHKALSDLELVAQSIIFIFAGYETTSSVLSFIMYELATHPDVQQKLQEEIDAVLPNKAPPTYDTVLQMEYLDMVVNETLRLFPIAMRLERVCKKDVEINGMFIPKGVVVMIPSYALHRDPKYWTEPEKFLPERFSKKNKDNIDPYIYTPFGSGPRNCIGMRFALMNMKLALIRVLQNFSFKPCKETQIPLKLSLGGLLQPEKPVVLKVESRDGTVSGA

Q: With `CN1C[C@H](C(=O)N[C@]2(C)O[C@@]3(O)C4CCCN4C(=O)[C@H](Cc4ccccc4)N3C2=O)C[C@@H]2c3cccc4[nH]cc(c34)C[C@H]21` (stereo not given in full) as the compound, how does the Potency [1] read?
A: 2.24 µM (active)

Q: What about the Potency [2] of the same compound?
A: 2 µM (active)

Q: And the Potency [3]?
A: 4.47 µM (active)

Q: And the Potency [4]?
A: 2.51 µM (active)

Q: What about the Potency [5] of the same compound?
A: 1.41 µM (active)

Q: And the Potency [6]?
A: 0.891 µM (active)

Q: And the Potency [7]?
A: inactive

Q: With `COC1=CC(=O)O[C@@H](/C=C/c2ccc3c(c2)OCO3)C1` as the compound, how does the outcome [8] read?
A: inactive

Q: What about the outcome [9] of the same compound?
A: inactive

Q: And the Potency [10]?
A: 14.1 µM (active)

Q: What about the outcome [11] of the same compound?
A: inactive

Q: And the max response [12]?
A: 0.0511%

Q: What about the outcome [13] of the same compound?
A: inactive

Q: And the Potency [14]?
A: inactive

Q: And the outcome [15]?
A: inactive

Q: What about the outcome [16] of the same compound?
A: inactive

Q: With `C[C@]12CC[C@H]3[C@@H](CCC4=CC(=O)CC[C@@]43C)[C@@H]1CC[C@@H]2O` as the compound, how does the Potency [17] read?
A: inactive

Q: And the Potency [18]?
A: inactive

Q: Which Potency [19] does the source give for `C[C@@]12CCC(=O)C=C1C=C[C@H]1[C@H]3CC[C@](O)(CCC(=O)O)[C@]3(C)CC[C@@H]12` here?
A: inactive

Q: Which Potency [20] does the source give for `CO[C@@H](C)[C@](O)(C(=O)OCC1=CCN2CC[C@@H](O)[C@H]12)C(C)C` here?
A: inactive
